70 compounds from ChEMBL document CHEMBL4513216, “Probing the Open Global Health Chemical Diversity Library for Multistage-Active Starting Points for Next-Generation Antimalarials” (ACS Infect Dis, 2020) can be followed below.

The structures appear in SMILES notation. Out of some 69,000 compounds screened, about 8,600 (12%) showed an effect of 50% or more. Shown is part of a subset that was picked to be rich in strong results.

In this assay the test system is Plasmodium berghei. Kind of assay: Screen against P. berghei liver stage (PbLuc), transformed with Luciferase, at 10uM. It is filed as functional, HepG2. To be noted: tested at 10 uM.
For the compound `CCc1nc(CN2CCCN(C(=O)c3c(C)noc3C)CC2)cs1`, the INHIBITION is 28.7%. Next, `O=C(CCOCc1ccccc1)NS(=O)(=O)N1CCOc2ccccc21`: -13.6%; `CC(NCc1ccsc1)c1ccc(OCc2nccn2C)cc1` (stereo not given): 69.5%. With `N#Cc1cccc(C(=O)N2C[C@@H]3CC[C@H]2CN(C(=O)C2CCC2)C3)c1`, the INHIBITION worked out at 28.5%. Consider `OC[C@@H]1CCCN1c1ccc(-c2nc(COc3ccccc3)no2)cn1`, for which the INHIBITION is reported as 25.8%.

Turning to `CS(=O)(=O)NC1CCN(Cc2coc(-c3ccccc3)n2)CC1`, the INHIBITION stood at 30.4%. Take `O=C(c1cnccn1)N1CCOC2(CCCN(c3ncccc3F)C2)C1` (stereo not given): the INHIBITION is reported as 39.5%. As for `CC(c1ccccn1)N(C)Cc1ccc(-n2ccnc2)cc1` (stereo not given), the INHIBITION is on record as 37.6%.

With `Cc1nc(CCC(=O)NC2CCC2)cc(C2CCCNC2)n1` (stereo not given), the INHIBITION is 26.8%. Next, `c1ccc(CCc2n[nH]c(C3CCC3)n2)cc1`: -31.9%; `CC(C)N1CCC(Cc2cncc(-c3cc(F)ccc3C(=O)O)n2)CC1`: 41.2%; `CCOCC1CN(Cc2ccc3c(c2)OCO3)Cc2ncn(C)c21` (stereo not given): 23.3%. Then `CC(O)CN1CCN(CCOCC(F)(F)F)CC1` (stereo not given), with -21.2%. Then `O=c1cc(CN2C[C@@H]3CC[C@H]2CN(Cc2ccccc2)C3)[nH]c(=O)[nH]1`, with 34%.

Regarding `O=S(=O)(CCc1ccccc1Cl)CC(O)CO` (stereo not given), the INHIBITION is 35.7%. Turning to `COC(=O)c1cc(C(=O)N2CCC(C)CC2)n(-c2ccccc2)n1`, the INHIBITION turned out to be 22.265%. With `CS(=O)(=O)NC1CCN(Cc2coc(-c3ccc(Cl)cc3)n2)CC1`, the INHIBITION came out at 79.5%. Next, `CC(C)(C)Oc1ccccc1CNC(=O)C1CCCOC1` (stereo not given): 29.8%; `Cc1nc(-c2ccc(S(=O)(=O)N3CCOCC3)cc2)co1`: 14.8%; `CCCc1nnc(N2C[C@@H](C)[C@@](C)(O)C2)s1`: 9.96%. Take `Cc1cnccc1NCCNC1CCN(CC(C)C)CC1`: the INHIBITION is on record as -58.7%. Then `O=C(Cn1c(=O)oc2ccccc21)N1Cc2cnn(CCO)c2C1`, with 13.7%; and `N[C@H]1CN(C(=O)CCCc2ccc(F)cc2)C[C@@H]1C1CC1`, with 25.1%. `CN(CC(=O)N1CCOCC(CO)C1)Cc1ccccn1` (stereo not given): the INHIBITION is on record as 19.5%. Next, `O=C(NCCCO)C1(N2CCCCC2)Cc2ccccc2C1`: 0.818%; `O=C(c1ccc2c(c1)CCO2)N1CCN(c2cnccn2)CC1`: -32%; `O=C(c1ccco1)N1CC[C@H]2C[C@@H](c3nccs3)O[C@@H]2C1`: -7.59%. With `CN(C)Cc1cn2c(n1)CN(CC1CCCC1)CC2`, the INHIBITION stood at 29%. Next, `CCn1ccnc1CN1CCC(CCC(=O)Nc2ccccc2Cl)CC1`: 71.8%; `O=C1[C@H]2CN(Cc3ccccn3)C[C@H]2CN1c1ccsc1`: 56.7%; `CCOCC(=O)N1Cc2nccn2CC(CN2CCCC2)C1` (stereo not given): 34.6%. As for `CCS(=O)(=O)CCN1CCC(N(C)Cc2ncc(C)o2)C1` (stereo not given), the INHIBITION worked out at 74.4%.

Turning to `NC(=O)COc1ccc(C(=O)N2CCCC(n3ccnc3)C2)cc1` (stereo not given), the INHIBITION was -19.4%.

Turning to `Cc1ccc(-c2nc(C(=O)N3CCN(C(=O)N(C)C)CC3)cs2)c(C)c1`, the INHIBITION was -4.865%. Then `Cc1ccc(-c2nc(CC(=O)NCC3CCOC3)cs2)o1` (stereo not given), with 71.2%. Consider `CCCn1ncc(CN2CCCC(C(=O)c3ccc(Cl)cc3C)C2)c1C` (stereo not given), for which the INHIBITION was 73%. On to `COc1ccc(N(C)C(=O)c2cccc(S(C)(=O)=O)c2)cn1`, for which the INHIBITION is reported as 40.7%.

For `CS(=O)(=O)c1cccc(C(=O)NCCCN2CCc3ccccc3C2)c1`, the INHIBITION is 56.4%. Next, `c1cnc(NCc2cncc3c2CCN(Cc2ccsc2)C3)nc1`: 60.2%; `Cc1cc(C)n(C2=NC(NCCCO)c3c(sc4c3CCCC4)N2)n1` (stereo not given): 79.7%.

On to `COc1cc(F)ccc1-c1cc(CO)ccn1`, for which the INHIBITION stood at 37.7%. Next, `CC(c1ccncn1)N(C)S(=O)(=O)NCc1ccccc1` (stereo not given): 4.65%. As for `COCC1CC2(CCN(Cc3ccoc3)CC2)CN1C(C)C` (stereo not given), the INHIBITION stood at -1.26%. For the compound `CCOc1cc(CNC(C)c2ccc(F)cc2)ccn1` (stereo not given), the INHIBITION came out at 21.5%. Then `Cc1nc(CN(CCS(C)(=O)=O)C(C)C)cs1`, with 53.6%. Next, `COCCN(Cc1ccccn1)C(=O)CC1OCCc2sccc21` (stereo not given): 35%; `Cc1cc(-c2cnc(NCc3ccccn3)nc2C(C)C)on1`: 24.4%.

On to `FC(F)(F)CCc1ccnc(N2CCN(CCc3ccncc3)CC2)n1`, for which the INHIBITION came out at 66.1%. As to `CN(Cc1cnn(C)c1)C(=O)NCCc1ccc2c(c1)OCO2`, the INHIBITION is given as -24.75%.

As for `COCC1c2c(cnn2C)CCN1C(=O)c1cc(C)on1` (stereo not given), the INHIBITION is on record as 38.5%. Next, `CS(=O)(=O)N1CCCC12CCN(Cc1nccs1)C2` (stereo not given): -0.804%.

In the case of `CC(C)OCCN1CCc2cncnc2C1`, the INHIBITION was determined as 24.4%.

Regarding `Cc1cc(CN2C[C@@H]3COC[C@]3(CN(C)C)C2)no1`, the INHIBITION was 18.8%. `CNC(=O)c1cc(S(=O)(=O)C(C)C)cs1`: the INHIBITION is 24.1%. Then `CC(C)(C)n1ncc2c1NC(=O)CSC2c1ccsc1` (stereo not given), with -14.7%. Then `O=S(=O)(C1CC1)N1CCC2(COCc3cnc(NCC4CC4)nc32)C1` (stereo not given), with 57.4%.

Turning to `CCOc1ccc(Cl)c(C(=O)N2CCN(c3ccncc3)CC2)n1`, the INHIBITION is listed as 10%. Consider `O=c1c2cnc(N3CCCCC3)nc2ccn1-c1ccccc1`, for which the INHIBITION is reported as 19.7%.

Turning to `O=C(CN1CCCCCC1)N1CCc2nnc(C3CCCNC3)n2CC1` (stereo not given), the INHIBITION was 30.4%. For the compound `Cc1cnc(C)c(N2CCCC(CO)(Cc3cccc(Cl)c3)C2)n1` (stereo not given), the INHIBITION was determined as 34.6%. Next, `CCCC12CN3CC(CCC)(CN(C1)C3c1[nH]c(=O)[nH]c(=O)c1C)C2=O` (stereo not given): 17.1%; `OC1(c2cn(C3CCN(C4CCSC4)CC3)nn2)CCCC1` (stereo not given): -23%; `Cc1[nH]ccc1C(=O)N1CCN(C)C2(CCC(=O)N(C)CC2)C1` (stereo not given): -2.39%. Next, `Cc1noc(C)c1CN1C[C@H]2CNC[C@H]2C1`: -19.2%. Next, `COc1ccc(OC)c2c(C)cc(N(CCO)CCO)nc12`: 1.79%. Take `CC(C)=CCC1(CO)CCCN(Cc2nccs2)C1` (stereo not given): the INHIBITION is reported as -21.1%.

On to `CCOc1ccc(CN(CC)C(=O)c2ccc(C)[nH]c2=O)cc1OC`, for which the INHIBITION is given as 20.85%. Next, `CC(C)CN1CC[C@@H]2[C@@H]1CCN2S(=O)(=O)c1cccs1`: 1.34%. Then `N#Cc1cccc(CN2CCC3(CC(C(=O)NCC4CC4)=NO3)C2)c1` (stereo not given), with 52%; and `O=C(c1ccc2nncn2c1)N1CCCC1c1noc(C2CC2)n1` (stereo not given), with 15.1%.
